# Measured values reported in PubChem BioAssay AID463198 (Broad Institute, 2010).
# The list shows a part of the results. Values without a mark were called inactive. The source made the active and inactive calls.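 Rule for the calls: active = fitted AC50 no greater than ten times the top concentration tested (cut at about 17 µM in these data); inconclusive = flat fit with 30 to 70% signal change, or an unreliable fit; inactive = AC50 beyond ten times the top concentration tested.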
# Assay: compound competition with acridine orange for DNA – biochemical, fluorescence polarization, cell-free, counter-screen for LANA–histone interaction inhibitor project, dose response (AID 463198)
# Settings: acridine orange-DNA binding
row,SMILES,AC50
1,Cc1nn(C)cc1N1C(=O)c2cccc3c(N)ccc(c23)C1=O,4.91 µM (active)
2,COc1ccc(C2C=C(c3ccc(Br)cc3)Nc3nc(NS(C)(=O)=O)nn32)cc1 (centres undefined),> 35 µM
3,CN1C(=O)c2cccc3c(N)ccc(c23)C1=O,7.65 µM (active)
4,O=S(=O)(Nc1cc(Cl)ccc1N1CCOCC1)c1ccccc1Cl,> 35 µM
